High-throughput results from PubChem.
Mac1 fbg inh – inhibitors of CD11b/CD18 adhesion to fibrinogen, primary screen, K562 cells, luminescence; Integrin beta-2 (Homo sapiens) + Integrin alpha-M (Homo sapiens), P05107+P11215; ATPlite luminescence; Mn2+ added to activate the integrin; inhibition, % at 10 µM; 93,000 compounds, 0.54% hits; AID 1497, 2009;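 active = primary inhibition of 50% or more at 10 µM, then 40% or more on retest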
Calb biofilm kill – clotrimazole potentiators killing Candida biofilms, primary screen, with clotrimazole, Alamar Blue; inhibition, % at 6 µM; 85,000 compounds, 0.14% hits; C. albicans biofilm + clotrimazole;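 active = inhibition above 20%; inactive = inhibition below 20%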;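 note: preformed 24 hr biofilms exposed to compound for 48 hr; 0% = biofilm without compound and 100% = blank killed by clotrimazole plus chlorhexidine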
Mac1 fbg enh – enhancers of CD11b/CD18 adhesion to fibrinogen, primary screen, K562 cells, luminescence; ATPlite luminescence; 93,000 compounds, 0.07% hits; AID 1499, 2009; Integrin beta-2 (Homo sapiens) + Integrin alpha-M (Homo sapiens), P05107+P11215; activation, % at 10 µM;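 active = 10 µM primary screen giving 50% or more activity, confirmed by 40% or more on retest at that dose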
Plk1 PBD FP – Plk1 polo box domain binding inhibitors, primary screen, biochemical, fluorescence polarization. Serine/threonine-protein kinase PLK1 (Homo sapiens), P53350. Plk1 PBD phosphopeptide binding. inhibition, %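 (tested at about 20 µM)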. 97,000 compounds, 0.13% hits. AID 693, 2007; in the data active = inhibition above about 34%, passing the limit was not always enough
Target sequence (P53350 whole entry, looked up, the tested form may be a part): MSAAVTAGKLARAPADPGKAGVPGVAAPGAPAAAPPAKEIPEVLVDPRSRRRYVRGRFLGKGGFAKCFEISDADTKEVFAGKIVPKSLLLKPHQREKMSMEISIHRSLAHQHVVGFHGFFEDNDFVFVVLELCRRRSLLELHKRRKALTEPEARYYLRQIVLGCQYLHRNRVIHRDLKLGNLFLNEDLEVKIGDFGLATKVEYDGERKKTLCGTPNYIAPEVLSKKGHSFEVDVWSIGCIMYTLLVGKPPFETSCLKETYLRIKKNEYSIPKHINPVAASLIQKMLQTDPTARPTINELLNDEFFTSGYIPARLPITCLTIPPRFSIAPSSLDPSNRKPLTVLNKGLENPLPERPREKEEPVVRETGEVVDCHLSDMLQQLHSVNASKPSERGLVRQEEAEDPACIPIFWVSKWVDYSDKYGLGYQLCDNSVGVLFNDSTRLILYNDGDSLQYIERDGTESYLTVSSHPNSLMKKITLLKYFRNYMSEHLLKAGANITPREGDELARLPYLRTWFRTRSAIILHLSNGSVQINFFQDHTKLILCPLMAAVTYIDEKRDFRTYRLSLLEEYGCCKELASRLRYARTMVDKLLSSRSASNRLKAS
PLK1 inh – human PLK1 kinase inhibitors, primary screen, biochemical, TR-FRET. Serine/threonine-protein kinase PLK1 (Homo sapiens), P53350. recombinant PLK1 kinase, TR-FRET peptide phosphorylation. inhibition, % at 10 µM. 97,000 compounds, 0.53% hits. AID 619, 2007;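 active = inhibition of 50% or more in the single-concentration screen; inactive = inhibition below 50%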;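 note: 0% = DMSO max control and 100% = H-89 dihydrochloride min control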
Numbers without * were called inactive; x = not tested or not shown. Hits are enriched below; roughly 1.1% of the tested compounds scored in any of these assays.

SMILES	Mac1 fbg inh	Calb biofilm kill	Mac1 fbg enh	Plk1 PBD FP	PLK1 inh
Clc1ccccc1-c1nc(-c2cccnc2)no1	28	7	-6	14	-10
CCOC(=O)C(C)Sc1cc(CS(=O)(=O)c2ccccc2)nc(-c2ccccc2)n1 (stereo not given)	x	x	x	9	-13
CCCCNC(=O)CS(=O)Cc1nc(-c2cccc(Cl)c2)oc1C (stereo not given)	-4	10	1	-1	65*
CCn1c(SCc2nc(-c3cccs3)no2)nnc1-c1c[nH]c2ccccc12	7	8	-2	14	-6
CCOC(=O)c1sc(NC(=O)c2cccnc2)c(C#N)c1C	63*	x	-9	-1	-15
Cc1cc(O)cc(O)c1-c1onc(C(F)(F)F)c1-c1cscn1	50	-2	-7	15	58*
COc1cc(CN(C)Cc2ccccc2)cc(OC)c1O	87*	x	-10	-12	-7
CC1CCC(C(C)C)C(OC(=O)Cn2c(-c3ccc(F)cc3)[n+](C)c3ccccc32)C1 (stereo not given)	64*	x	-4	x	x
Cc1ccccc1CNc1nc(N)n(-c2ccccc2)n1	-8	20*	-1	-6	13
Cc1ccc(-n2nc3c(c2NC(=O)c2ccc(S(=O)(=O)N4CCOCC4)cc2)CSC3)c(C)c1	-10	5	80*	-13	-11
COc1ccc(CCNC(=O)C2CCN(Cc3nc(-c4cccc(Cl)c4)oc3C)CC2)cc1OC	9	-2	3	x	x
CCOc1cc(C(=O)Nc2cccc3ncccc23)cc(OCC)c1OCC	0	-7	-2	-16	11
Cc1ccc(C(NC(=O)NC(C)c2ccccc2)C(Cl)(Cl)Cl)cc1F (stereo not given)	96	x	-6	x	x
CCOC(=O)c1ccc(-n2c(C)nc3c(cnn3-c3ccc(Cl)cc3)c2=O)cc1	39	34*	-2	-15	-11
COc1ccc(C(=O)Nc2cc(C(F)(F)F)ccc2Cl)cc1OC	x	x	x	0	-6
O=C(c1ccco1)N1CCN=C1SCc1cccnc1	-25	x	-2	16	-9
CC(NC(=O)COc1ccc(-c2nnco2)cc1)c1ccc(Cl)cc1Cl (stereo not given)	22	x	-1	x	x
CCCc1ccc(-c2cc(C(=O)NN3CCOCC3)c3ccccc3n2)cc1	7	x	-1	-1	-12
O=[N+]([O-])c1ccc(Sc2nccn2Cc2ccccc2)c([N+](=O)[O-])c1	-25	x	0	-10	-8
COc1ccc(-c2nc(CN3CCC(C(=O)N4CCc5ccccc54)CC3)c(C)o2)cc1OC	-2	4	4	-10	61*
COc1nccnc1NS(=O)(=O)c1ccc(NS(=O)(=O)c2ccc(NC(C)=O)cc2)cc1	68*	4	-2	-12	-24
COc1ccc(Cc2nc(C(=O)Nc3ccc(F)cc3)cs2)cc1	82*	4	-6	17	-5
Cc1cc(C)cc(N(C(C)C(=O)NCCC2=CCCCC2)S(C)(=O)=O)c1 (stereo not given)	12	7	-4	-7	-8
N=c1cc(C2(O)CCCCC2)n2c(nc3ccccc32)s1	59*	4	-4	-5	8
S=c1[nH]nc(-c2cc3c(s2)-c2ccccc2CC3)o1	64*	x	-7	-15	-29
SMILES	Mac1 fbg inh	Calb biofilm kill	Mac1 fbg enh	Plk1 PBD FP	PLK1 inh
O=C(NCc1cccs1)c1ccc([N+](=O)[O-])cc1Cl	-7	x	-4	x	x
Cc1cc(NC(=O)c2nn3cccnc3c2Cl)no1	9	3	-2	-19	0
O=C(COC(=O)Cc1ccccc1[N+](=O)[O-])NCc1ccc(F)cc1	-1	x	5	x	x
CCCc1nnc(NC(=O)c2c(O)c3cccc4c3n(c2=O)CC4)s1	93*	-3	38	x	x
CCc1nc(C)cn1S(=O)(=O)c1cc(C)c(OC)c(C)c1C	80*	4	3	-26	-10
O=C(Nc1nnc(C(F)(F)F)s1)C1COc2ccccc2O1 (stereo not given)	84*	3	-5	15	-11
COc1ccc(NS(=O)(=O)c2ccc3nc(COc4ccc(Cl)c(C)c4)[nH]c3c2)cc1	27	x	0	x	x
Cc1nc2c(ccc3nc(NC(=O)c4ccc5c(c4)OCCO5)sc32)s1	67*	8	6	15	-45
O=C(CN1CCN(c2ccccc2)CC1)Nc1nccs1	-6	4	0	24	-6
CCCCCSc1nnc2c(n1)OC(C)N(C(C)=O)c1ccccc1-2 (stereo not given)	3	-3	-4	22	57*
CC(C)c1noc2ncc(C(=O)c3cc(Cl)cc(Cl)c3O)cc12	95*	-4	-11	6	2
Cc1ccccc1NC(=O)c1c(-c2ccccc2)noc1C	-4	7	-2	0	2
CCc1ccc(-c2nc(CSCC(=O)N3CCN(c4ncccn4)CC3)c(C)o2)cc1	79*	x	-7	-30	-9
COC(=O)c1cc(NC(=O)c2ccc(Cn3cc(Cl)cn3)o2)cc(C(=O)OC)c1	-3	8	76	-8	0
COc1ccc(C(=O)Nc2ccc(S(=O)(=O)Nc3nccnc3OC)cc2)cc1	-6	x	4	-7	-15
O=C(CSc1n[nH]c(-c2cc(Cl)ccc2Cl)n1)NCCN1C(=O)CSC1=O	9	x	-2	x	x
CCc1ccccc1NC(=O)/C(=C/c1ccco1)c1ccccc1	15	67*	-2	16	-9
O=c1[nH]cnc2scc(-c3ccccc3)c12	-4	9	-3	15	68*
COc1ccc(CNC(=O)CS(=O)Cc2nc(-c3ccccc3C)oc2C)cc1 (stereo not given)	-7	12	-1	-1	67*
Cc1ccc2c(c1)N(C(=O)c1ccco1)C(C)(C)c1ssc(=S)c1-2	-16	64*	-2	19	-6
COc1cccc(N2CCN(c3c4c(nc5ncnn35)CCC4)CC2)c1	51*	9	-5	-8	-7
CSC1=C(C#N)C(c2ccc(C(C)C)cc2)CC(=O)N1 (stereo not given)	-2	3	1	3	66*
CCc1cc(-c2n[nH]c(C)c2Oc2ccc(C(C)C)cc2)c(O)cc1O	22	6	-1	-13	-53
COc1ccc(CCN(C)Cc2ccc(OC)c(OCc3ccccc3)c2)cc1OC	-2	x	-3	-13	-5
CCCCOc1ccc(C(=O)Nc2ccncc2)cc1	96*	7	-9	6	-1
SMILES	Mac1 fbg inh	Calb biofilm kill	Mac1 fbg enh	Plk1 PBD FP	PLK1 inh
Cc1cc(OCC(=O)NCC(C)C)cc(C)c1Br	12	8	-3	-9	-7
CCCOC1OC(=O)c2c1ccc(OC)c2OC (stereo not given)	-1	x	1	x	x
O=C(NC1CCCCC1)c1sc(=S)n2c1[nH]c(=O)c1ccccc12	105*	3	-10	1	-6
N#CCCn1cc(C(CC(=O)c2ccc(Br)cc2)C(=O)O)c2ccccc21 (stereo not given)	-9	8	-1	-10	56*
CSc1ccc(-c2nc(CSCC(=O)N3CCOCC3)c(C)o2)cc1	19	3	-3	-25	-5
CN1CCN(C(=O)c2ccc(CSc3ccc(Cl)cc3)cc2)CC1	76*	x	-2	x	x
